# Assay outcomes (PubChem BioAssay)
# IMPase cell inh – IMPase inhibition in cells; P97697; CHO-M1 cells, IP1 accumulation, HTRF TR-FRET ratio; inhibition (IP1 accumulation), % at 46.1 µM; 120,000 tested, under 10 active; AID 901; active means well fitted curve in the direction sought with a large enough effect in the signal ratio, not every such curve was filed as active; inconclusive means small, poorly fitted or top-dose-only effect, or a change in a side signal; inactive means no such curve, though single readings can be large or run the other way; the % refers to the signal ratio;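 further: cells stimulated with carbachol in lithium chloride buffer; higher means more IMPase inhibition seen as more IP1 and lower FRET ratio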
#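 The IP-One HTRF competitive assay in carbachol-stimulated CHO-M1 cells quantifies cellular IP1. Compounds spanned up to 46 uM final, and activity is expressed as AC50 from concentration-response fits of the ratio and donor data.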
# IMPase Li cell – cell-permeable IMPase inhibitors with lithium potentiation. CHO-M1 cells, IP1 TR-FRET (IP-One), carbachol + lithium. Potency, µM (titrated, usually from 59.4 µM), most hits filed as inhibitors. hit rate 0.35% among 210,000. AID 1457; active means well fitted curve in the direction sought with a large enough effect; inconclusive means small, poorly fitted or top-dose-only effect, or another doubt; inactive means no such curve, though single readings can be large; an effect the other way counts as inactive or inconclusive;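 further: IP1 builds up when IMPase is blocked and the TR-FRET signal falls; nearly all actives have a fitted effect of over 50% in size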
#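 Steps: plate 2000 CHO-M1 cells per well and culture 16–30 h; add compound and lithium; incubate 30 min, 37C; add d2-IP1 tracer and Eu cryptate anti-IP1 antibody in lysis buffer; read after 10 min at room temperature.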
# ALDH1A1 inh – blocks purified human ALDH1A1 activity | P00352 | Purified ALDH1A1, NADH fluorescence, propionaldehyde substrate | Potency, µM (highest dose often 75.3 µM), most hits filed as inhibitors | hit rate 7.3% among 220,000
# HPGD inh – blocks human HPGD enzyme activity; P15428; purified HPGD, NADH fluorescence kinetic, PGE2 substrate; Potency, µM, usual class: inhibitors; hit rate 4.3% among 150,000
#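 20 nM HPGD preincubated 15 min at room temperature with compound in 50 mM Tris-HCl pH 8, 0.01% Tween 20. Started with 1 mM NAD+ and 30 uM prostaglandin E2; NADH fluorescence (360/450 nm) read 5 times over 30-s intervals, last minus first.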
# PNC assembly inh – blocks assembly of the perinucleolar compartment; activity change (PNC), negative = inhibition, % at 10 µM; hit rate 3.1% among 140,000; AID 2417; PC3M PTB-GFP, PNC prevalence imaging, 16 h; hits give low values;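 active means readout at or below -70, meaning at least 70% loss of cells showing the perinucleolar compartment, a nuclear body marking cancer cells; inconclusive means readout between -30 and a set limit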
#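 Compounds are pinned in duplicate onto adhered PC3M cells stably expressing GFP-tagged PTB and incubated 16 h at 37 C. Cells are then fixed, nuclei stained with Hoechst, and PNC-positive cells counted.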
# 12-hLO inh – inhibitors of human 12-lipoxygenase (ALOX12). AID 1452. hit rate 0.12% among 150,000. purified 12-hLO, xylenol orange hydroperoxide absorbance. Potency, µM (highest dose often 57.1 µM), hits mostly inhibitors; active means well fitted curve in the direction sought with a large enough effect; inconclusive means small, poorly fitted or top-dose-only effect, or another doubt; inactive means no such curve, though single readings can be large; an effect the other way counts as inactive or inconclusive; further: nearly all actives have a fitted effect of over 55% in size
# Target sequence (P18054 whole entry, looked up): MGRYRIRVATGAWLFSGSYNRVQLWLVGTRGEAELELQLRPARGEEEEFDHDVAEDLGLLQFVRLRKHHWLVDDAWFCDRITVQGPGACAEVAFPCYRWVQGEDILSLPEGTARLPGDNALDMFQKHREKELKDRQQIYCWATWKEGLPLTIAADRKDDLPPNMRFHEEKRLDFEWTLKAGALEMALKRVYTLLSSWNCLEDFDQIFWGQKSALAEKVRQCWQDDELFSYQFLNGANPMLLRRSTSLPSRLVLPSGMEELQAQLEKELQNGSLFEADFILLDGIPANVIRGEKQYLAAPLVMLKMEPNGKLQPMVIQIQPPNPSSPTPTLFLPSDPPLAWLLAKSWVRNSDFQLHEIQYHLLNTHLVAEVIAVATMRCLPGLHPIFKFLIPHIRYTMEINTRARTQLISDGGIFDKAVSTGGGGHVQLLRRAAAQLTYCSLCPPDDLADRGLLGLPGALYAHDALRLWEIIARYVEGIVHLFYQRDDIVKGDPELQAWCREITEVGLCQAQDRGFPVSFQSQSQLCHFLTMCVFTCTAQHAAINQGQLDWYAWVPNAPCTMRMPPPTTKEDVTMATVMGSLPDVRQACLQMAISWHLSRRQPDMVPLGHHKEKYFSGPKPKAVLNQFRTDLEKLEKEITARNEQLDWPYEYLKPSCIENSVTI
#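 Hydroperoxide formation by human 12-lipoxygenase from 40 uM arachidonic acid was followed colorimetrically via ferric-xylenol orange complex, using the 573/405 nm absorbance ratio. Enzyme concentration was 150 nM, with 30 min reaction at room temperature.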
# Hits are given with their value; – = inactive; ? = inconclusive; · = no result given; ! = a repeat was not active; [ ] = dose if it differs, or a comment. A selection: hits, their analogues and other compounds. The true share with any hit is near 11%. Unless noted, the call rests on the fitted dose curve; in most records, active means well fitted inhibition curve with a large enough effect (not every such curve was filed as active); inconclusive means small, poorly fitted or top-dose-only effect, or another doubt; inactive means no such curve, though single readings can be large or run the other way.
SMILES,IMPase cell inh,IMPase Li cell,ALDH1A1 inh,HPGD inh,PNC assembly inh,12-hLO inh
CN(C)S(=O)(=O)c1cccc(NC(=S)N2CCc3ccccc32)c1,·,–,18µM,·,·,·
CCCCOc1ccc(C(O)(CC)CCN2CCOCC2)cc1 (stereo unspecified),–,–,7.94µM,–,?,–
CCOC(=O)C1=C(C)NC(=O)NC1c1ccoc1 (stereo unspecified),–,–,–,–,–,–
C/C=C\C1=C(CO)[C@H](O)[C@H]2O[C@H]2[C@H]1O,·,·,–[13.5 µM],·,·,·
CCn1c(=O)cc(SCC(=O)NCC2CCCO2)c2ccccc21 (stereo unspecified),–,–,?,?,?,–
CSc1ccccc1NC(=O)c1noc2c1CCC2,–,–,25.1µM,?,?,–
Cc1nn2c3ccccc3n(CCN3CCCCC3)c2nc1=O,–,–,?,–,–,–
C#C[C@]1(OC(C)=O)CCC2C3CCC4=CC(=O)CCC4C3CC[C@]21C (stereo partly specified),·,–,–,–,·,–
CCOCCn1c(SC)nc2c1c(=O)[nH]c(=O)n2C,–,–,14.1µM,20µM,–,–
Cc1cc(C)n(-c2nc(NCc3cccnc3)c3c4c(sc3n2)COC(C)(C)C4)n1,–,–,?,?,–,–
CC(C)c1nc(SCC(=O)Nc2ccc3c(c2)OCCO3)n[nH]1,·,–,–,·,·,·
CCc1ccc(S(=O)(=O)NC(=S)NC2CCCCC2)cc1,·,·,25µM,·,·,·
O=c1cc(CSc2nnc(Nc3ccccc3)s2)nc2sccn12,–,–,–,18µM,–,–
C#C[C@@]1(O)CCC2C3CCc4cc(O)ccc4C3CC[C@@]21C (stereo partly specified),·,–,–,–,·,–
CCN1CCN(c2cc(C)c3cc(NC(=S)N4CCN(c5ccccc5F)CC4)ccc3n2)CC1,·,–,13µM,·,·,·
CCOC(=O)CC1C(=O)NCCN1S(=O)(=O)c1cc(Cl)c(Cl)cc1Cl (stereo unspecified),–,–,–,–,-98.3,–
COC1(OC)N=C(N)C2(C#N)C(c3cccc(Oc4ccccc4)c3)C12C#N (stereo unspecified),–,–,22µM,–,–,–
CCCN1C(=O)c2cc(C(=O)NC3CCCCCC3)ccc2C1O (stereo unspecified),–,–,16µM,–,–,–
O=C(Nc1ccc(F)cc1)C(c1ccccc1)N1CCN(S(=O)(=O)c2c(F)cccc2F)CC1 (stereo unspecified),·,–,7.9µM,–,–,–
CCC(C)(C)n1nnnc1C(c1cc2cc(C)ccc2[nH]c1=O)N1CCCc2ccccc21 (stereo unspecified),–,–,–,–,–,–
C#CCCCO/N=C1/C[C@@H](O)[C@@H](O)[C@@H]2[C@@H]3C(=O)N(c4cccc(Oc5ccccc5)c4)C(=O)[C@H]3CC[C@H]12,·,·,–[13.5 µM],·,·,·
CCCSc1cc(NCCOC(=O)CCC)c([N+](=O)[O-])c2nonc12,–,–,?,–,–,–
COc1ccccc1NS(=O)(=O)c1cccc(NC(=O)Nc2cccc(Cl)c2)c1,·,–,–,–,-86,?
NC(=S)N/N=C/c1ccc(-c2ccc([N+](=O)[O-])cc2)o1,·,–,0.89µM,·,·,·
COc1ccc(-c2cc(C(F)(F)F)nc(NCc3ccco3)n2)cc1OC,–,–,?,?,–,–
SMILES,IMPase cell inh,IMPase Li cell,ALDH1A1 inh,HPGD inh,PNC assembly inh,12-hLO inh
COc1ccc(CCNC(=O)C2CCCN2C(=O)NC2CCCCC2)cc1OC (stereo unspecified),–,–,–,–,–,–
CN1/C(=C\C(=O)c2cccc(S(=O)(=O)N3CCCCC3)c2)C(C)(C)c2ccccc21,·,–,?,–,-88,–
CC(Oc1ccc(-c2ccccc2)c(F)c1)c1ccn(S(=O)(=O)c2ccc(F)cc2)n1 (stereo unspecified),–,–,–,–,-100,–
O=[N+]([O-])c1cc(C(F)(F)F)ccc1Sc1ccc2ccccc2n1,–,–,?,16µM,–,–
CN(C)c1nc2c(Br)c(Br)c(Br)c(Br)c2[nH]1,–,–,–,–,·,–
COc1cccc(CNC(=O)C(=O)NCCc2ccc(OC)c(OC)c2)c1,·,–,?,–,–,–
CCCCOC(=O)CSc1nnc(-c2ccc(C)cc2)o1,–,·,·,·,·,·
Cc1nc2ccc(S(=O)(=O)NCC(=O)N(C)Cc3ccccc3)cc2s1,·,–,?,·,·,·
O=C1C2C3C=CC(C2C(=O)N1c1cccc(O)c1)C1C2C(=O)N(c4cccc(O)c4)C(=O)C2C31 (stereo unspecified),·,–,1.4µM,·,·,·
CN1Cc2cc(C(=O)c3ccccc3O)cnc2NC1=O,?,–,–,25.1µM,?,–
CCn1nnnc1NCc1ccc(N2CCCC2)cc1,–,–,35µM,–,–,–
C[N+](C)(C)CCOP(=O)(O)OP(=O)([O-])OC[C@H]1O[C@@H](n2ccc(N)nc2=O)[C@H](O)[C@@H]1O,·,–,–,–,-105,–
CSc1ccc(S(=O)(=O)Nc2ccc3c(c2)OCCO3)cc1,–,–,16µM,–,–,–
CN1CCN(S(=O)(=O)c2ccc(NC(=O)COc3ccccc3)cc2)CC1,·,–,–,·,·,·
CC1(C)CC(=O)C(c2c[nH]c3ccccc23)C(=O)C1,·,–,20µM,·,·,·
S=c1[nH]nc(Cc2ccccc2)n1-c1cccc2ccccc12,·,–,?,16µM,–,–
Clc1ccc(N=c2ssnc2Cl)cc1,–,–,1.12µM,1.78µM,–,?
O=C1C2C3C=CC(CC3)C2C(=O)N1/N=C/c1c[nH]c2ccccc12 (stereo unspecified),·,–,?,·,·,·
O=C(CCCSc1nc(-c2ccco2)cc(C(F)(F)F)n1)NCC1CCCO1 (stereo unspecified),–,–,?,7.9µM,–,–
O=C(CCc1ccccc1)n1nc(-c2ccco2)nc1SCc1ccccc1,–,–,–,8.91µM,?,–
CC[C@@H](C)[C@H]1O[C@]2(CC[C@@H]1C)C[C@@H]1C[C@H](C/C=C(/C)[C@H](O[C@@H]3C[C@H](OC)[C@H](O[C@@H]4C[C@H](OC)[C@@H](O)[C@H](C)O4)[C@H](C)O3)[C@@H](C)/C=C\C=C3CO[C@@H]4[C@H](O)C(C)=C[C@@H](C(=O)O1)[C@]34O)O2 (tested in a mixture with another compound),–,–,–,?,·,–
CC(C)[C@H](Nc1nc(-c2ccccc2)nc2c1oc1ccccc12)C(=O)O,–,–,1.12µM,–,–,–
CN[C@@H]1NC(=O)c2ccccc2N1Cc1ccc(F)cc1,·,–,–[13.5 µM],–,·,–[11.4 µM]
CC(=O)OC1CC[C@@]2(C)C(CC[C@@]3(C)C2CC=C2C4CC(C)(C)CC[C@]4(C(=O)O)CC[C@@]23C)C1(C)C (stereo partly specified),·,–,–,–,·,–
Cc1ccc(C(=O)NNC(=S)NC(=O)c2ccc(Cl)cc2)cc1,–,–,–,–,–,?
CC1=CSC2=NC(=O)/C(=C\c3cccn3-c3ccc([N+](=O)[O-])cc3)C(=N)N12,·,–,–,–,?,–
